Compound activity deposited in PubChem BioAssay by National Center for Advancing Translational Sciences (NCATS).
VACV mCherry inh = qHTS for Stage-Specific Inhibitors of Vaccinia Orthopoxvirus: mCherry Reporter Primary qHTS; Vaccinia virus mCherry reporter infection, fluorescence; 310,000 compounds, 0.63% hits; Potency, µM (highest dose often 36.5 µM), for the others: top-dose activity change, negative = inhibition, actives largely listed as inhibitors; AID 720579, 2013; calls by dose curve; tested in A549 cells; note: potency is the fitted concentration of half-maximal effect; nearly all actives have a fitted effect of over 35% in size
Marburg entry inh = qHTS for inhibitors of binding or entry into cells for Marburg Virus. Marburg virus pseudotyped entry inhibition, cell reporter. Potency, µM (top dose mostly 37.8 µM), without a hit: top-dose activity change, negative = inhibition, actives largely listed as inhibitors. 300,000 compounds, 1.8% hits. AID 540276, 2011; calls by dose curve; tested in HEK293 cells; note: potency is the fitted concentration of half-maximal effect
VACV Venus inh = qHTS for Stage-Specific Inhibitors of Vaccinia Orthopoxvirus: Venus Reporter Primary qHTS; 330,000 compounds, 0.46% hits; Vaccinia virus Venus reporter expression, fluorescence; Potency, µM (doses to about 36.5 µM), for the others: at the top dose activity change, negative = inhibition, most hits filed as inhibitors; calls by dose curve; tested in A549 cells; note: potency is the fitted concentration of half-maximal effect; nearly all actives have a fitted effect of over 30% in size
HCV inh = qHTS Assay for Inhibitors of Hepatitis C Virus (HCV) | Huh7.5.1 HCVcc-Cre infection, luciferase reporter, 44 h | Potency, µM (doses to about 41.8 µM), inactives show at the top dose activity change, negative = inhibition, hits mostly inhibitors | 340,000 compounds, 3.4% hits | AID 651820, 2012; active = well fitted inhibition curve with a large enough effect; inconclusive = small, poorly fitted or top-dose-only effect, or another doubt; inactive = no such curve, though single readings can be large or run the other way; note: potency is the fitted concentration of half-maximal effect
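Cells seeded at 1,000/well and cultured 4 h, then compounds added followed by HCVcc-Cre virus (~0.5 moi). After 44 h further culture, luciferase substrate was added, plates held 15 min at room temperature, and luminescence read for 15 sec.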
HCMV antiviral = qHTS Assay for inhibitors of the human cytomegalovirus (HCMV) | HFF cells, HCMV-luciferase reporter, 72 h; stronger effect = lower value | activity change, negative = inhibition, % at 57.5 µM | 410,000 compounds, 4.5% hits | AID 1259415, 2018; in the data active = activity change below about -60%; inconclusive = no clear call, values can overlap the other calls; inactive = above about -39%
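Inhibition of viral replication was scored as loss of reporter luminescence in HFFs infected with HCMV-luciferase (MOI 1 PFU/cell) for 72 h; compounds tested at 2 doses, normalized to buffer and Salinomycin controls.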
Lassa entry inh = qHTS for Inhibitors of binding or entry into cells for Lassa Virus; 300,000 compounds, 1.2% hits; Potency, µM (titrated, usually from 37.9 µM), inactives show at the top dose activity change, negative = inhibition, actives largely listed as inhibitors; AID 540256, 2011; Lassa virus pseudotype entry inhibition, cell reporter; calls by dose curve; tested in HEK293 cells; note: potency is the fitted concentration of half-maximal effect; nearly all actives have a fitted effect of over 50% in size
Active calls of the source: *; [ ] = dose if it differs, or a comment. Most compounds without a hit are left out; they make up all but 7.8% or so of the library. % is set by controls: 0 for no effect and ±100 for the full control effect.

How did CCOC(=O)c1ccccc1Nc1cc(C)nc2nc(-c3ccco3)nn12 do in these assays?
VACV mCherry inh: -15%; VACV Venus inh: -17%; HCMV antiviral: 44; Lassa entry inh: inconclusive

Results for COC(=O)c1cc2oc(C)cc2n1Cc1ccc(Cl)cc1 ?
VACV mCherry inh: -3%; VACV Venus inh: -8%; HCMV antiviral: 33; Lassa entry inh: -12%[46.1 µM]

How did CCOC(=O)/C=c1\s/c(=C\c2ccc3c(c2)OCCO3)c(=O)n1CC(=O)NCC1CCCO1 (stereo not given) do in these assays?
VACV mCherry inh: 7%; Marburg entry inh: -1%; VACV Venus inh: 13%; HCV inh: -6%; HCMV antiviral: 12; Lassa entry inh: -1%

How did Cc1ccc(S(=O)(=O)/N=C2\C=C(Nc3ccc(O)cc3)C(=O)c3ccccc32)cc1 do in these assays?
VACV mCherry inh: 5µM*; Marburg entry inh: inconclusive; VACV Venus inh: 2.2µM*; HCV inh: 6.3µM*; Lassa entry inh: 2.8µM*

How did COc1ccccc1-c1ccnc(-n2ncc(C(=O)NC3CCCN(Cc4ccccc4)C3)c2C)n1 (stereo not given) do in these assays?
VACV mCherry inh: -16%; VACV Venus inh: 3%

Results for CC(C)Oc1ccc(Nc2cc3c(cn2)cc(-c2cccnc2)n3C)cc1 ?
HCMV antiviral: -6

What do the screens show for `CCN1CCN(c2cc(N3CCCC3)c(F)cc2[N+](=O)[O-])CC1`?
VACV mCherry inh: inconclusive; Marburg entry inh: 21µM*; VACV Venus inh: inconclusive; HCV inh: inconclusive; HCMV antiviral: inconclusive; Lassa entry inh: inconclusive

What do the screens show for `COc1ccc2sc(N(CCN(C)C)C(=O)/C=C/c3cccs3)nc2c1`?
HCV inh: 16µM*; HCMV antiviral: -76*

What do the screens show for `CC(C)Oc1ccc(C(=O)OCC(=O)NC2CCCCCC2)cc1`?
HCV inh: 11µM*; HCMV antiviral: 0

How did Cc1ccc(Cl)cc1N1CCN(CCCNC(=O)Cn2ncc3c([nH]c4ccccc43)c2=O)CC1 do in these assays?
VACV mCherry inh: -13%; VACV Venus inh: -20%; HCMV antiviral: 7; Lassa entry inh: 6%[46.1 µM]

How did CCCc1nc(SCc2ccccn2)c2c(=O)n(C)c(=O)n(C)c2n1 do in these assays?
VACV mCherry inh: -3%; VACV Venus inh: -19%; HCV inh: 10µM*; HCMV antiviral: inconclusive

How did COc1ccc(-c2csc(Nc3cc(C)ccn3)n2)cc1C do in these assays?
HCV inh: 13µM*; HCMV antiviral: inconclusive

Results for Cc1cc2c(c(=O)o1)[C@H]1O[C@](c3ccsc3)(Cc3ccccc31)O2 ?
Marburg entry inh: 10%[14.2 µM]

Results for Cc1c(C(=O)NCCCN2CCCC2=O)oc2ccc(S(=O)(=O)N3CCOCC3)cc12 ?
Marburg entry inh: -7%; HCV inh: 2%; HCMV antiviral: -10; Lassa entry inh: 0%

Results for CN(CCCNC(=O)c1cn(C)c2ccc(S(=O)(=O)N(C)C)cc2c1=O)c1ccccc1 ?
VACV mCherry inh: -10%; Marburg entry inh: -17%; VACV Venus inh: -6%; HCV inh: 0%; HCMV antiviral: -64*; Lassa entry inh: 1%

What do the screens show for `COc1ccccc1Oc1cn[nH]c1-c1ccc(O)cc1O`?
HCV inh: -21%; HCMV antiviral: -66*

Results for CCOC(=O)c1c(C)n(C)c2ccc(OCC(O)CNCCc3ccccc3)cc12 (stereo not given) ?
HCV inh: 13µM*; HCMV antiviral: -36

What do the screens show for `COc1cccc(C(=O)NCC2CCCN2S(=O)(=O)c2ccccc2)c1` (stereo not given)?
VACV mCherry inh: inactive; Marburg entry inh: 1%[46.1 µM]; VACV Venus inh: -2%; HCV inh: 3%; HCMV antiviral: -9; Lassa entry inh: -19%

Results for Cc1c(C(=O)Nc2cccc(C(F)(F)F)c2)sc2nc3n(c(=O)c12)CCCC3 ?
VACV mCherry inh: -24%; VACV Venus inh: -21%; HCMV antiviral: -16; Lassa entry inh: 18%[46.1 µM]
